This is part of a sample that, as a whole, favours compounds with a hit. Of some 79,000 tested, about 15% had one in any assay. Unmarked numbers belong to inactive results. The source made the active and inactive calls. No stated cut-off is given here; in the data, active means growth inhibition above about 70%; inactive means the rest.
Assay: NCI Yeast Anticancer Drug Screen. Data for the cln2 rad14 strain (AID 165);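 further: 0% = growth equal to vehicle treated cultures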
Conditions: S. cerevisiae cln2 rad14 strain, at 50.0 µM (retest, dose inferred, filed as 5.0), hits give high values
Method in brief: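 Strain: cln2 rad14 yeast, altered in cell cycle control and DNA damage repair. Read-out: growth inhibition vs vehicle.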

Structure (SMILES)	growth inhibition
COc1ccc(Cc2nc3ccccc3s2)cc1OC	97% (active)
CN(NC(=O)c1cccs1)C1=NCCCN1	33%
CCc1cc2c(cc1O)CC[C@@H]1[C@@H]2CC[C@]2(C)[C@@H](O)CC[C@@H]12	97% (active)
C[n+]1c2ccc(Cl)cc2nc2cc(-c3ccccc3)ccc21	98% (active)
CCCCCN=Cc1c(O)c(O)c(C(C)C)c2cc(C)c(-c3c(C)cc4c(C(C)C)c(O)c(O)c(C=NCCCCC)c4c3O)c(O)c12	11%
CCOC1(c2ccccc2)c2ccccc2S(=O)(=O)N1C (configuration not stated)	12%
Cc1nc2c(cnn2-c2ccccc2)c(=O)o1	-45%
O=S(=O)(c1ccc(NC(=S)NCc2ccncc2)cc1)N1CCCCC1	16%
Nc1nn2c(C(Br)Br)cc(C(Br)Br)nc2c1[N+](=O)[O-]	99% (active)
O=C(O)CCSc1ncnc2nc[nH]c12	-97%
COc1cccc(=O)cc1	32%
COc1ccc(C2SCC(=O)N2c2ccc(-c3ccc(-n4c(-c5ccccc5)nc5ccccc5c4=O)cc3)cc2)cc1 (configuration not stated)	41%
ICCCCCCCCCC[n+]1ccc2ccccc2c1	99% (active)
CCCCCc1[nH]nc(C(=O)OC)c1N=NN1CCOCC1	99% (active)
CC1=C(C(=O)Nc2cccc(Cl)c2)C(c2ccc([N+](=O)[O-])cc2)C(C(=O)Nc2cccc(Cl)c2)=C(C)N1	32%
NC1=NC(c2ccccc2)CC(c2cc(Cl)cc(Br)c2O)=N1 (configuration not stated)	22%
C=CC1(NC(=O)c2ccccc2)CCC(C(C)(C)C)CC1 (configuration not stated)	86% (active)
O=C(Nc1ccccc1-c1nn(CN2CCNCC2)c(=S)n(CN2CCNCC2)c1=O)C(F)(F)F	10%
CCN(CC)CCOc1c(I)cc(I)cc1I	98% (active)
CCN(CC)CC(O)c1ccnc2c(O)cccc12 (configuration not stated)	32%
O=[N+]([O-])c1ccc(-c2nc(/C=N/N3CCCCC3)cs2)o1	32%
O=C(CCn1[nH]c(=O)c(Cl)c(Cl)c1=O)NNc1ccc([N+](=O)[O-])cc1[N+](=O)[O-]	1%
C(=C\c1cnnc2ccccc12)/c1ccco1	31%
Cc1ccc2ccc(C(Nc3ccccc3)c3ccncc3)c(O)c2n1 (configuration not stated)	81% (active)
c1ccc(C2=NOC3(c4ccccc4)SC4CCCCC4CN23)cc1 (configuration not stated)	98% (active)
CCCOc1ccc(/C=N/NC(N)=S)cc1	65%

Same assay, conditions: S. cerevisiae cln2 rad14 strain, at 50.0 µM, hits give high values

Structure (SMILES)	growth inhibition
COc1ccc(Cc2nc3ccccc3s2)cc1OC	91.9% (active)
CN(NC(=O)c1cccs1)C1=NCCCN1	10.3%
CCc1cc2c(cc1O)CC[C@@H]1[C@@H]2CC[C@]2(C)[C@@H](O)CC[C@@H]12	91% (active)
C[n+]1c2ccc(Cl)cc2nc2cc(-c3ccccc3)ccc21	98.2% (active)
CCCCCN=Cc1c(O)c(O)c(C(C)C)c2cc(C)c(-c3c(C)cc4c(C(C)C)c(O)c(O)c(C=NCCCCC)c4c3O)c(O)c12	20.4%
CCOC1(c2ccccc2)c2ccccc2S(=O)(=O)N1C (configuration not stated)	56.9%
Cc1nc2c(cnn2-c2ccccc2)c(=O)o1	-31.2%
O=S(=O)(c1ccc(NC(=S)NCc2ccncc2)cc1)N1CCCCC1	5.3%
Nc1nn2c(C(Br)Br)cc(C(Br)Br)nc2c1[N+](=O)[O-]	99.4% (active)
O=C(O)CCSc1ncnc2nc[nH]c12	27.4%
COc1cccc(=O)cc1	19.4%
COc1ccc(C2SCC(=O)N2c2ccc(-c3ccc(-n4c(-c5ccccc5)nc5ccccc5c4=O)cc3)cc2)cc1 (configuration not stated)	13.5%
ICCCCCCCCCC[n+]1ccc2ccccc2c1	85.4% (active)
CCCCCc1[nH]nc(C(=O)OC)c1N=NN1CCOCC1	99.5% (active)
CC1=C(C(=O)Nc2cccc(Cl)c2)C(c2ccc([N+](=O)[O-])cc2)C(C(=O)Nc2cccc(Cl)c2)=C(C)N1	79.5% (active)
NC1=NC(c2ccccc2)CC(c2cc(Cl)cc(Br)c2O)=N1 (configuration not stated)	16.2%
C=CC1(NC(=O)c2ccccc2)CCC(C(C)(C)C)CC1 (configuration not stated)	10.6%
O=C(Nc1ccccc1-c1nn(CN2CCNCC2)c(=S)n(CN2CCNCC2)c1=O)C(F)(F)F	68.1%
CCN(CC)CCOc1c(I)cc(I)cc1I	98.2% (active)
CCN(CC)CC(O)c1ccnc2c(O)cccc12 (configuration not stated)	11.9%
O=[N+]([O-])c1ccc(-c2nc(/C=N/N3CCCCC3)cs2)o1	42.4%
O=C(CCn1[nH]c(=O)c(Cl)c(Cl)c1=O)NNc1ccc([N+](=O)[O-])cc1[N+](=O)[O-]	-2.45%
C(=C\c1cnnc2ccccc12)/c1ccco1	80.8% (active)
Cc1ccc2ccc(C(Nc3ccccc3)c3ccncc3)c(O)c2n1 (configuration not stated)	49.3%
c1ccc(C2=NOC3(c4ccccc4)SC4CCCCC4CN23)cc1 (configuration not stated)	90.4% (active)
CCCOc1ccc(/C=N/NC(N)=S)cc1	76.5% (active)
